Test results taken from the supplement of paper PMC11417369.
Whole data set: some 25,000 sequences, median “ln(normalized median fluorescence intensity)” near 9.7, cut for the highest 2% near 11. The full list was thinned out, with the highest values kept by preference.

These sequences were tested on PfAP2-HC AP2 domain (GST-tagged) (assay: gcPBM binding intensity (ln(normalized median fluorescence intensity)); higher = stronger DNA binding).
Summary of the method: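 Plasmodium falciparum DNA-binding domains carrying a GST tag were expressed in E. coli and applied for 1 h, at about 25 μg on average, to an Agilent 4 × 180k array. The array held primer-extended double-stranded 36-bp intergenic genomic probes together with negative controls, and binding took place in 1× PBS with 1% milk, 0.2 mg/ml BSA, 0.5% salmon testes DNA and 0.03% Triton X-100. An Alexa488 anti-GST antibody detected bound protein, and the array was scanned at 488 nm. Binding intensity is taken as the highest Masliner-normalised natural-log median intensity across replicate spots of either probe orientation.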
In the case of “GAATTTCAACAAAGTAGTACATTTTATAGTAATTGG [XGTACX_site2319]”, the “gcPBM binding intensity (ln)” value is reported as 9.48. “CACACCCACAGACACACACACACATATATATATATA [CACACA_site363]” was tested, and the “gcPBM binding intensity (ln)” value was 10.8. For “TATATATAAAAACACACACACACACCCTATAATTAT [CACACA_site4063]”, the “gcPBM binding intensity (ln)” value was 11.3. For “TATATATATGGACACACACACACATATATATATATA [CACACA_site6121]”, the “gcPBM binding intensity (ln)” value was 11.3. With “ACTTGACACCAACACACACACATATATAAAAAAAAA [CACACA_site756]” the “gcPBM binding intensity (ln)” value was 11. With “TATACATACCCACCCACACACAAAAAAAAAAAAAAA [CACACA_site4632]” the “gcPBM binding intensity (ln)” value was 10.2. With “AATTTAACCACTAAAAGTACACACATATATACATAT [XGTACX_site8352]” the “gcPBM binding intensity (ln)” value was 10.1. With “TTAAACTTGAAACACACACACACACCGATATAAAAA [CACACA_site4578]” the “gcPBM binding intensity (ln)” value was 10.5. With “TACACCCATGGACACACACACACGCATAAAAAAAAA [CACACA_site4933]” the “gcPBM binding intensity (ln)” value was 10.7. “TATTACCCATATTATACACACATATATTATATATAT [CACACA_site1567]” was tested, and the “gcPBM binding intensity (ln)” value was 10.2. For “ATTTTATGATATATTTGTACTTAACATTTGGATATA [XGTACX_site5888]”, the “gcPBM binding intensity (ln)” value was 9.6. In the case of “TTGGCATACGGACACACACACACACCCAGACATATA [CACACA_site4492]”, the “gcPBM binding intensity (ln)” value is reported as 10.4. With “ACCATATAAATAAACACACACACACCCATATATATA [CACACA_site2321]” the “gcPBM binding intensity (ln)” value was 10.6. With “TATATATACATATACACACACACACCCATATATATA [CACACA_site2246]” the “gcPBM binding intensity (ln)” value was 11.1. In the case of “AATATATGTATATCCACACACATATATATATATATA [CACACA_site1633]”, the “gcPBM binding intensity (ln)” value is reported as 9.96. With “AACAAATACAGACACACACACACACTAATAAAAAAA [CACACA_site8067]” the “gcPBM binding intensity (ln)” value was 11.6. For “TATAAATACATCCTATACTTCTCTTTTACAGTTTTA [CACACA_negctrl_site1283]”, the “gcPBM binding intensity (ln)” value was 9.62. With “GCATACATCAAGCACACACACACACGCACACGCACA [CACACA_site6311]” the “gcPBM binding intensity (ln)” value was 11.3. In the case of “ACACATAAATGTATATATATATAAATATATGTATGT [CACACA_negctrl_site1532]”, the “gcPBM binding intensity (ln)” value is reported as 9.82. For “AAGTATTACAACCACACACACACCTATATATCATAG [CACACA_site7878]”, the “gcPBM binding intensity (ln)” value was 11. “TAAGAAATAAATAGTACACACATAGACACCCACCGA [CACACA_site1516]” was tested, and the “gcPBM binding intensity (ln)” value was 10.4. With “TAAACAGACATATAAACACACATATAAACCGACATA [CACACA_site2478]” the “gcPBM binding intensity (ln)” value was 10.3. For “AAAAAAAAAAAAAAAACACACATAAAAATATAATAA [CACACA_site3855]”, the “gcPBM binding intensity (ln)” value was 9.9. For “TTATTGTAAATATATGCATGTGCAAAATGAAAAAAA [TGCATGCA_site399]”, the “gcPBM binding intensity (ln)” value was 9.69. For “AAATTATAATATAATACACACATAAAAAAAAAAAAA [CACACA_site7]”, the “gcPBM binding intensity (ln)” value was 9.79. In the case of “TTTTTTCTTTTTATGTGTACTTATTTTATTTAATAA [XGTACX_site1080]”, the “gcPBM binding intensity (ln)” value is reported as 9.76. “AGGATACACGGACACACACACATATATATATATATA [CACACA_site4654]” was tested, and the “gcPBM binding intensity (ln)” value was 10.6. With “AACATACAGAAACACACACACACACCCACACCCACA [CACACA_site493]” the “gcPBM binding intensity (ln)” value was 11.5. With “ACGGACTTAAAATACACACACACCAAAAAAAAAAAA [CACACA_site7304]” the “gcPBM binding intensity (ln)” value was 10.2. For “AAGAATGTTAATAGTACACACAATTATTATATAAAT [CACACA_site3739]”, the “gcPBM binding intensity (ln)” value was 9.93. For “TACAGATACGGACACACACACACACCCAGACAAAAA [CACACA_site4432]”, the “gcPBM binding intensity (ln)” value was 11. For “TATATATTAAAAATAGTGCAAAATAATATATATATA [GTGCAC_site9716]”, the “gcPBM binding intensity (ln)” value was 9.82. For “CATATACACGAACACACACACACACGCACAAAAAAA [CACACA_site6376]”, the “gcPBM binding intensity (ln)” value was 10.6. In the case of “AGTATACATATATATACACACACATATATATATATA [CACACA_site7883]”, the “gcPBM binding intensity (ln)” value is reported as 9.87. “CGCATACACGGACACACACACACATATATATATATA [CACACA_site4520]” was tested, and the “gcPBM binding intensity (ln)” value was 10.9. “TTTCACATATATATGGTGCATATTTTATGTGTAAAT [GTGCAC_site9937]” was tested, and the “gcPBM binding intensity (ln)” value was 9.7. In the case of “AAAAAAAAAAAAAAATGTACAAAAATTACTATAAAA [XGTACX_site7683]”, the “gcPBM binding intensity (ln)” value is reported as 9.48. In the case of “CAAGAAACAGTGATACGTACACATATATATATATAT [XGTACX_site3229]”, the “gcPBM binding intensity (ln)” value is reported as 9.91. In the case of “CTCAACATATACGTAACACACATATAAATATAAATA [CACACA_site7749]”, the “gcPBM binding intensity (ln)” value is reported as 9.89. For “TGCTATTTTTTCCTTTTTTTGTATCACAATCATATA [CACACA_negctrl_site1576]”, the “gcPBM binding intensity (ln)” value was 9.74. For “TACCAAAAGAAACACACACACAAAATATATAAATAT [CACACA_site1869]”, the “gcPBM binding intensity (ln)” value was 10.6. “TATAATTTAACGACATGTACATATAAAAAAATATTT [XGTACX_site2395]” was tested, and the “gcPBM binding intensity (ln)” value was 9.75. “AAAAAATAGTGGTATGCATGTCCCTTGTATTTTCTT [TGCATGCA_site587]” was tested, and the “gcPBM binding intensity (ln)” value was 9.63. “AAGAATTATTTTTTATGTACTTATATGTCAATTTTC [XGTACX_site6676]” was tested, and the “gcPBM binding intensity (ln)” value was 9.68.
